PubChem BioAssay (EPA / NIEHS)
The source made the active and inactive calls. The calls were made as follows: active = hit-call score of the fitted dose curve at least 0.9, where 1 is the maximum; inactive = score below 0.9.

read-out: Matrix Metallopeptidase 1 (MMP1), MMP1 (gene 4312); test: BSK_BE3C_MMP1: BioMAP Diversity Plus: BE3C Assay for Matrix Metallopeptidase 1 (MMP1) Biomarker Activity (AID 2283024); conditions: primary human bronchial epithelial cells; actives raise or lower the signal
Protocol: BSK_BE3C is a cell-based, multiplexed-readout assay that uses bronchial epithelial cell, a human lung primary cell, with measurements taken at 24 hours after chemical dosing in a 96-well plate.BSK_BE3C_MMP1 is an assay component measured in the BSK_BE3C assay. It measures MMP-1 antibody related to regulation of gene expression using ELISA technology.Data from the assay component BSK_BE3C_MMP1 was analyzed into 1 assay endpoint. This assay endpoint, BSK_BE3C_MMP1, was analyzed with bidirectional fitting relative to DMSO as the negative control and baseline of activity. Using a type of binding reporter, gain or loss-of-signal activity can be used to understand changes in the signaling as they relate to the gene MMP1. Furthermore, this assay endpoint can be referred to as a primary readout, because this assay has produced multiple assay endpoints where this one serves a signaling function. To generalize the intended target to other relatable targets, this assay endpoint is annotated to the protease intended target family, where the subfamily is matrix metalloproteinase.
The levels of cell surface (or secreted, indicated by the prefix "s") biomarker endpoints were measured by ELISA. Overt cytotoxicity to cells in confluent adherent cultures (all systems other than the BT system) was assessed by measuring total protein levels using sulforhodamine B (SRB) staining in parallel cultures at the time of biomarker measurements, indicated as SRB endpoints. For proliferation assays for adherent cell types, individual cell types are cultured at sub-confluence and relative cell numbers quantified by SRB staining at time points optimized for each system (48 h: 3C and CASM3C systems; 72 h: BT and HDF3CGF systems; 96 h: SAg system). SRB was performed by staining cells with 0.1% SRB after fixation with 10% TCA and reading wells at 560 nm.Viability and proliferation of PBMC (T cells) was quantified by Alamar Blue reduction for the SAg and BT systems. For PBMC viability (referred to as PBMC Cytotoxicity within the assay endpoint names), cells were plated (75,000/well in a 96-well plate) and then chemical samples added for 1 h before addition of activators, SEB and TSST-1 (20 ng/mL final concentration each). Cells were incubated for 90 h. Then, Alamar Blue (20 uL/well) (Invitrogen, Cat DAL1100) was added for 6 h, and the plates were read with a fluorescence microplate reader at 546/580 nm (excitation/emission). For PBMC proliferation, cells were plated and activated as above but incubated for only 16 h prior to addition of Alamar Blue. Plates were read after 6 h.

**Q.** `CN=C=S` was tested. Which outcome did it give?
**A.** inactive

**Q.** For `CCOc1cc(C(C)(C)C)ccc1C1COC(c2c(F)cccc2F)=N1` (stereo not given), which AC50 is on record?
**A.** 10.3 µM (active)

**Q.** How did the outcome turn out when `COC(=O)NS(=O)(=O)c1ccc(N)cc1` was run?
**A.** inactive

**Q.** How did the outcome turn out when `COCc1cnc(C2=NC(C)(C(C)C)C(=O)N2)c(C(=O)O)c1` (stereo not given) was run?
**A.** inactive

**Q.** With `Clc1nc(Cl)nc(Nc2ccccc2Cl)n1` as the compound, how does the outcome read?
**A.** inactive

**Q.** How did the outcome turn out when `CCOP(=O)(OCC)Oc1nc(Cl)c(Cl)cc1Cl` was run?
**A.** inactive

**Q.** With `Cc1cnc(C2=NC(C)(C(C)C)C(=O)N2)c(C(=O)O)c1` (stereo not given) as the compound, how does the outcome read?
**A.** inactive

**Q.** `Cc1cc(C)nc(Nc2ccccc2)n1` was tested. Which outcome did it give?
**A.** inactive

**Q.** With `COc1cc(OC)nc(NC(=O)NS(=O)(=O)c2ncccc2OCC(F)(F)F)n1` as the compound, how does the outcome read?
**A.** inactive

**Q.** How did the outcome turn out when `CCCC(=NOCC)C1=C(O)CC(CC(C)SCC)CC1=O` (stereo not given) was run?
**A.** inactive

**Q.** How did the outcome turn out when `O=P(O)(O)CCCl` was run?
**A.** inactive

**Q.** For `O=c1n(Cl)c(=O)n(Cl)c(=O)n1Cl`, which outcome is on record?
**A.** inactive

**Q.** `CC(C)=CC1C(C(=O)OCc2coc(Cc3ccccc3)c2)C1(C)C` (stereo not given) was tested. Which outcome did it give?
**A.** inactive

**Q.** With `CC(C)NC(=O)N1CC(=O)N(c2cc(Cl)cc(Cl)c2)C1=O` as the compound, how does the outcome read?
**A.** inactive

**Q.** With `CC1(C)CCC(=Cc2ccc(Cl)cc2)C1(O)Cn1cncn1` (stereo not given) as the compound, how does the outcome read?
**A.** inactive

**Q.** `CCNP(=S)(OC)O/C(C)=C/C(=O)OC(C)C` (stereo not given) was tested. Which outcome did it give?
**A.** inactive

**Q.** `COP(=S)(OC)SCn1nnc2ccccc2c1=O` was tested. Which outcome did it give?
**A.** inactive

**Q.** Which AC50 does the source give for `O=C1C2CC=CCC2C(=O)N1SC(Cl)(Cl)Cl` (stereo not given) here?
**A.** 12.1 µM (active)

**Q.** Which outcome does the source give for `O=C(O)c1c(Cl)ccc2cc(Cl)cnc12` here?
**A.** inactive

**Q.** Which outcome does the source give for `CC1(C)C(C(=O)OC(C#N)c2cccc(Oc3ccccc3)c2)C1(C)C` (stereo not given) here?
**A.** inactive

**Q.** How did the outcome turn out when `COP(=S)(OC)Oc1ccc([N+](=O)[O-])c(C)c1` was run?
**A.** inactive

**Q.** With `CCCN(CC)CC1COC2(CCC(C(C)(C)C)CC2)O1` (stereo not given) as the compound, how does the outcome read?
**A.** inactive

**Q.** With `CCC(C)n1c(=O)[nH]c(C)c(Br)c1=O` (stereo not given) as the compound, how does the outcome read?
**A.** inactive

**Q.** With `CC(C)N1C(=O)c2ccccc2NS1(=O)=O` as the compound, how does the outcome read?
**A.** inactive

**Q.** `Cc1nc(N(C)C)nc(OC(=O)N(C)C)c1C` was tested. Which outcome did it give?
**A.** inactive

**Q.** Which outcome does the source give for `Cc1c(COC(=O)[C@@H]2[C@H](/C=C(\Cl)C(F)(F)F)C2(C)C)cccc1-c1ccccc1` here?
**A.** inactive

**Q.** `CO/N=C(/C1=NOCCO1)c1ccccc1Oc1ncnc(Oc2ccccc2Cl)c1F` was tested. Which outcome did it give?
**A.** inactive

**Q.** Which AC50 does the source give for `CC(C)N1C(=O)N(c2ccccc2)CSC1=NC(C)(C)C` here?
**A.** 25.8 µM (active)

**Q.** For `Nc1cnn(-c2ccccc2)c(=O)c1Cl`, which outcome is on record?
**A.** inactive

**Q.** How did the outcome turn out when `C=C(C)CN(CC)c1c([N+](=O)[O-])cc(C(F)(F)F)cc1[N+](=O)[O-]` was run?
**A.** inactive

**Q.** Which outcome does the source give for `Nc1c(Cl)c(F)nc(OCC(=O)O)c1Cl` here?
**A.** inactive

**Q.** `CSC(=O)c1c(C(F)F)nc(C(F)(F)F)c(C(=O)SC)c1CC(C)C` was tested. Which AC50 did it give?
**A.** 6.22 µM (active)

**Q.** `CCCCC(O)(Cn1cncn1)c1ccc(Cl)cc1Cl` (stereo not given) was tested. Which AC50 did it give?
**A.** 12.8 µM (active)

**Q.** How did the outcome turn out when `O=C(Nc1ccccc1-c1ccc(Cl)cc1)c1cccnc1Cl` was run?
**A.** inactive

**Q.** With `CCCCC(C#N)(Cn1cncn1)c1ccc(Cl)cc1` (stereo not given) as the compound, how does the outcome read?
**A.** inactive

**Q.** `CS(=O)(=O)c1ccc(C(=O)C2C(=O)CCCC2=O)c([N+](=O)[O-])c1` was tested. Which outcome did it give?
**A.** inactive

**Q.** For `COC(=O)NC(=S)Nc1ccccc1NC(=S)NC(=O)OC`, which outcome is on record?
**A.** inactive

**Q.** Which outcome does the source give for `COCC(C)N(C(=O)CCl)c1c(C)csc1C` (stereo not given) here?
**A.** inactive

**Q.** How did the outcome turn out when `COC(=O)c1c(C(F)F)nc(C(F)(F)F)c(C2=NCCS2)c1CC(C)C` was run?
**A.** inactive

**Q.** How did the outcome turn out when `CCOP(=S)(OCC)Oc1nc(Cl)n(C(C)C)n1` was run?
**A.** inactive
